# Measurements taken from PMC8222333, “AsCas12a ultra nuclease facilitates the rapid generation of therapeutic cell medicines”.
# B1: TTTT (dsDNA)
# DNA 1: GCTATCTAGTGCTCAGTACGCACTGTTTTAGGAAACTTCTGGCAGGACCAGGTCATGAGATCGGAAGAGCACACGTCTGAACTCCAGTCA
# DNA 2: TGACTGGAGTTCAGACGTGTGCTCTTCCGATCTCATGACCTGGTCCTGCCAGAAGTTTCCTAAAACAGTGCGTACTGAGCACTAGATAGC
# RNA: AAUUUCUACUCUUGUAGAUAGGAAACUUCUGGCAGGACC
# B2: ACTC (dsDNA)
# DNA 1: GCTATCTAGTGCTCAGTACGCACTGACTCAGGAAACTTCTGGCAGGACCAGGTCATGAGATCGGAAGAGCACACGTCTGAACTCCAGTCA
# DNA 2: TGACTGGAGTTCAGACGTGTGCTCTTCCGATCTCATGACCTGGTCCTGCCAGAAGTTTCCTGAGTCAGTGCGTACTGAGCACTAGATAGC
# RNA: AAUUUCUACUCUUGUAGAUAGGAAACUUCUGGCAGGACC
# B3: AATC (dsDNA)
# DNA 1: GCTATCTAGTGCTCAGTACGCACTGAATCAGGAAACTTCTGGCAGGACCAGGTCATGAGATCGGAAGAGCACACGTCTGAACTCCAGTCA
# DNA 2: TGACTGGAGTTCAGACGTGTGCTCTTCCGATCTCATGACCTGGTCCTGCCAGAAGTTTCCTGATTCAGTGCGTACTGAGCACTAGATAGC
# RNA: AAUUUCUACUCUUGUAGAUAGGAAACUUCUGGCAGGACC
# B4: AGAA (dsDNA)
# DNA 1: GCTATCTAGTGCTCAGTACGCACTGAGAAAGGAAACTTCTGGCAGGACCAGGTCATGAGATCGGAAGAGCACACGTCTGAACTCCAGTCA
# DNA 2: TGACTGGAGTTCAGACGTGTGCTCTTCCGATCTCATGACCTGGTCCTGCCAGAAGTTTCCTTTCTCAGTGCGTACTGAGCACTAGATAGC
# RNA: AAUUUCUACUCUUGUAGAUAGGAAACUUCUGGCAGGACC
# B5: ACTA (dsDNA)
# DNA 1: GCTATCTAGTGCTCAGTACGCACTGACTAAGGAAACTTCTGGCAGGACCAGGTCATGAGATCGGAAGAGCACACGTCTGAACTCCAGTCA
# DNA 2: TGACTGGAGTTCAGACGTGTGCTCTTCCGATCTCATGACCTGGTCCTGCCAGAAGTTTCCTTAGTCAGTGCGTACTGAGCACTAGATAGC
# RNA: AAUUUCUACUCUUGUAGAUAGGAAACUUCUGGCAGGACC
# B6: ATTT (dsDNA)
# DNA 1: GCTATCTAGTGCTCAGTACGCACTGATTTAGGAAACTTCTGGCAGGACCAGGTCATGAGATCGGAAGAGCACACGTCTGAACTCCAGTCA
# DNA 2: TGACTGGAGTTCAGACGTGTGCTCTTCCGATCTCATGACCTGGTCCTGCCAGAAGTTTCCTAAATCAGTGCGTACTGAGCACTAGATAGC
# RNA: AAUUUCUACUCUUGUAGAUAGGAAACUUCUGGCAGGACC
# B7: AATA (dsDNA)
# DNA 1: GCTATCTAGTGCTCAGTACGCACTGAATAAGGAAACTTCTGGCAGGACCAGGTCATGAGATCGGAAGAGCACACGTCTGAACTCCAGTCA
# DNA 2: TGACTGGAGTTCAGACGTGTGCTCTTCCGATCTCATGACCTGGTCCTGCCAGAAGTTTCCTTATTCAGTGCGTACTGAGCACTAGATAGC
# RNA: AAUUUCUACUCUUGUAGAUAGGAAACUUCUGGCAGGACC
# B8: AATT (dsDNA)
# DNA 1: GCTATCTAGTGCTCAGTACGCACTGAATTAGGAAACTTCTGGCAGGACCAGGTCATGAGATCGGAAGAGCACACGTCTGAACTCCAGTCA
# DNA 2: TGACTGGAGTTCAGACGTGTGCTCTTCCGATCTCATGACCTGGTCCTGCCAGAAGTTTCCTAATTCAGTGCGTACTGAGCACTAGATAGC
# RNA: AAUUUCUACUCUUGUAGAUAGGAAACUUCUGGCAGGACC
# B9: AGGA (dsDNA)
# DNA 1: GCTATCTAGTGCTCAGTACGCACTGAGGAAGGAAACTTCTGGCAGGACCAGGTCATGAGATCGGAAGAGCACACGTCTGAACTCCAGTCA
# DNA 2: TGACTGGAGTTCAGACGTGTGCTCTTCCGATCTCATGACCTGGTCCTGCCAGAAGTTTCCTTCCTCAGTGCGTACTGAGCACTAGATAGC
# RNA: AAUUUCUACUCUUGUAGAUAGGAAACUUCUGGCAGGACC
# B10: ATTA (dsDNA)
# DNA 1: GCTATCTAGTGCTCAGTACGCACTGATTAAGGAAACTTCTGGCAGGACCAGGTCATGAGATCGGAAGAGCACACGTCTGAACTCCAGTCA
# DNA 2: TGACTGGAGTTCAGACGTGTGCTCTTCCGATCTCATGACCTGGTCCTGCCAGAAGTTTCCTTAATCAGTGCGTACTGAGCACTAGATAGC
# RNA: AAUUUCUACUCUUGUAGAUAGGAAACUUCUGGCAGGACC
# B11: ACTT (dsDNA)
# DNA 1: GCTATCTAGTGCTCAGTACGCACTGACTTAGGAAACTTCTGGCAGGACCAGGTCATGAGATCGGAAGAGCACACGTCTGAACTCCAGTCA
# DNA 2: TGACTGGAGTTCAGACGTGTGCTCTTCCGATCTCATGACCTGGTCCTGCCAGAAGTTTCCTAAGTCAGTGCGTACTGAGCACTAGATAGC
# RNA: AAUUUCUACUCUUGUAGAUAGGAAACUUCUGGCAGGACC
# B12: ATTG (dsDNA)
# DNA 1: GCTATCTAGTGCTCAGTACGCACTGATTGAGGAAACTTCTGGCAGGACCAGGTCATGAGATCGGAAGAGCACACGTCTGAACTCCAGTCA
# DNA 2: TGACTGGAGTTCAGACGTGTGCTCTTCCGATCTCATGACCTGGTCCTGCCAGAAGTTTCCTCAATCAGTGCGTACTGAGCACTAGATAGC
# RNA: AAUUUCUACUCUUGUAGAUAGGAAACUUCUGGCAGGACC
# B13: ACTG (dsDNA)
# DNA 1: GCTATCTAGTGCTCAGTACGCACTGACTGAGGAAACTTCTGGCAGGACCAGGTCATGAGATCGGAAGAGCACACGTCTGAACTCCAGTCA
# DNA 2: TGACTGGAGTTCAGACGTGTGCTCTTCCGATCTCATGACCTGGTCCTGCCAGAAGTTTCCTCAGTCAGTGCGTACTGAGCACTAGATAGC
# RNA: AAUUUCUACUCUUGUAGAUAGGAAACUUCUGGCAGGACC
# B14: ATTC (dsDNA)
# DNA 1: GCTATCTAGTGCTCAGTACGCACTGATTCAGGAAACTTCTGGCAGGACCAGGTCATGAGATCGGAAGAGCACACGTCTGAACTCCAGTCA
# DNA 2: TGACTGGAGTTCAGACGTGTGCTCTTCCGATCTCATGACCTGGTCCTGCCAGAAGTTTCCTGAATCAGTGCGTACTGAGCACTAGATAGC
# RNA: AAUUUCUACUCUUGUAGAUAGGAAACUUCUGGCAGGACC
# Molecular target: dAsCas12a WT (Acidaminococcus sp., UniProt U2UMQ6 1-1307, D908A;E993A;D1235A)
# Experiment: Spec-seq (native PAGE EMSA with sequencing of bound and unbound); 25 mM Tris-HCl pH 7.4, 150 mM KCl, 5 mM MgCl2, 10% glycerol, 1 mM DTT, 40 ng/uL salmon sperm DNA; 400 nM Cas12a, 480 nM crRNA, 50 nM library, 37 C 1 h; native P; high values mean tight binding
# Conditions: not given
row,Binder,binding signal [lnKA]
1,B1,-5.51
2,B6,-8.27
3,B10,-6.74
4,B12,-7.65
5,B14,-6.67

# Molecular target: dAsCas12a Ultra (Acidaminococcus sp., UniProt U2UMQ6 1-1307, M537R;F870L;D908A;E993A;D1235A)
# Experiment: Spec-seq (native PAGE EMSA with sequencing of bound and unbound); 25 mM Tris-HCl pH 7.4, 150 mM KCl, 5 mM MgCl2, 10% glycerol, 1 mM DTT, 40 ng/uL salmon sperm DNA; 400 nM Cas12a, 480 nM crRNA, 50 nM library, 37 C 1 h; native PAGE at room temperature; high values mean tight binding
# Conditions: protein: recombinant
row,Binder,binding signal [lnKA]
1,B1,-3.17
2,B2,-6.74
3,B3,-8.65
4,B4,-8.87
5,B5,-7.24
6,B6,-7.31
7,B7,-8.32
8,B8,-8.59
9,B9,-8.33
10,B10,-4.56
11,B11,-8.57
12,B12,-5.43
13,B13,-7.71
14,B14,-4.57

# Molecular target: dAsCas12a E174R (Acidaminococcus sp., UniProt U2UMQ6 1-1307, E174R;D908A;E993A;D1235A)
# Experiment: as above
# Conditions: protein: recombinant
row,Binder,binding signal [lnKA]
1,B1,-2.29
2,B2,-6.65
3,B3,-8.08
4,B4,-8.92
5,B5,-5.96
6,B6,-6.8
7,B7,-7.04
8,B8,-8.34
9,B10,-2.6
10,B11,-8.23
11,B12,-4.83
12,B13,-7.65
13,B14,-3.93

# Molecular target: dAsCas12a S542R (Acidaminococcus sp., UniProt U2UMQ6 1-1307, S542R;D908A;E993A;D1235A)
# Experiment: as above
# Conditions: protein: recombinant
row,Binder,binding signal [lnKA]
1,B1,-2.76
2,B2,-7.33
3,B3,-8.19
4,B4,-8.59
5,B5,-7.5
6,B6,-7.13
7,B7,-8.13
8,B8,-8.01
9,B9,-8.24
10,B10,-4.16
11,B11,-7.91
12,B12,-4.9
13,B13,-7.86
14,B14,-4.41

# Molecular target: dAsCas12a K548R (Acidaminococcus sp., UniProt U2UMQ6 1-1307, K548R;D908A;E993A;D1235A)
# Experiment: as above
# Conditions: protein: recombinant
row,Binder,binding signal [lnKA]
1,B1,-4.73
2,B3,-8.64
3,B6,-8.23
4,B10,-5.45
5,B12,-6.23
6,B14,-5.19

# Molecular target: d-enCas12a (Acidaminococcus sp., UniProt U2UMQ6 1-1307, E174R;S542R;K548R;D908A;E993A;D1235A)
# Experiment: as above
# Conditions: protein: recombinant
row,Binder,binding signal [lnKA]
1,B1,-0.44
2,B2,-4.8
3,B3,-2.56
4,B4,-5.61
5,B5,-5.02
6,B6,-2.42
7,B7,-2.24
8,B8,-5.1
9,B9,-5.52
10,B10,-0.456
11,B11,-5.7
12,B12,-1.2
13,B13,-5.67
14,B14,-0.519

# Molecular target: d-enCas12a-Ultra (Acidaminococcus sp., UniProt U2UMQ6 1-1307, E174R;S542R;K548R;M537R;F870L;D908A;E993A;D1235A)
# Experiment: as above
# Conditions: protein: recombinant
row,Binder,binding signal [lnKA]
1,B1,-0.171
2,B2,-1.58
3,B3,-0.883
4,B4,-3.36
5,B5,-1.82
6,B6,-0.548
7,B7,-0.762
8,B8,-2.64
9,B9,-3.42
10,B10,-0.172
11,B11,-3.19
12,B12,-0.339
13,B13,-2.87
14,B14,-0.186
